From PubChem BioAssay (Tox21)
Where “and” joins values, the source holds several entries; their conditions need not be identical. Identical values can stand only once. Results filed as inconclusive are left out. Where a call stands in place of a potency, no number is given. Some compounds were tested as several samples or in several runs, with calls that do not always agree. Calls of active or inactive are those of the source. Unless noted, calls come from the whole dose curve; as a rule, active = well fitted curve in the direction sought with a large enough effect in the repeat runs; inconclusive = weak or mixed curves; inactive = no such curve, though single readings can be large; an effect the other way counts as inactive or inconclusive.

Assays:
[1] = qHTS assay for small molecules that induce genotoxicity in human embryonic kidney cells expressing luciferase-tagged ATAD5 (AID 651632); note: nearly all actives have a fitted effect of over 15% in size
Outline: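 A rise in luciferase signal from ATAD5-tagged HEK293T cells marks genetic stress. Cells were exposed to compounds for 16 hr at 37C, 5% CO2, then luciferase was quantified after a 30 min room-temperature incubation with Amplite.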

[2] = qHTS assay for small molecule agonists of the p53 signaling pathway - cell viability (AID 651633; calls by dose curve; note: nearly all actives have a fitted effect of over 30% in size; note: potency is the fitted concentration of half-maximal effect)
Outline: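 Viability counter-read: CellTiter-Glo luminescence (30 min, room temperature) in the same p53RE-bla plates. These plates had been exposed to compounds for 16 h at 37 C.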

[3] = qHTS assay for small molecules that induce genotoxicity in human embryonic kidney cells expressing luciferase-tagged ATAD5 - cell viability (AID 651634; calls by dose curve; note: nearly all actives have a fitted effect of over 25% in size; note: potency is the fitted concentration of half-maximal effect)
Outline: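 Cytotoxicity counter-readout: after 15.5 hr compound treatment at 37C, live-cell protease activity in ATAD5-luciferase HEK293T cells measured by CellTiter-Fluor fluorescence, 30 min development at 37C.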

[4] = qHTS assay for small molecule disruptors of the mitochondrial membrane potential - cell viability (AID 720634; calls by dose curve; note: nearly all actives have a fitted effect of over 20% in size; note: potency is the fitted concentration of half-maximal effect)
Outline: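 Cytotoxicity was quantified from ATP content by CellTiter-Glo luminescence in the same wells as the MMP dye read-out. HepG2 (2,000 cells/well) were plated overnight and exposed to compounds for 1 hr at 37 C.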

[5] = qHTS assay for small molecule disruptors of the mitochondrial membrane potential (AID 720635); note: potency is the fitted concentration of half-maximal effect
Outline: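 Mitochondrial membrane potential tracked with Mito-MPS dye, red aggregates (ex 540/em 590 nm) against green monomers (ex 490/em 535 nm). Compound treatment 1 hr at 37C, dye 30 min in HepG2.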

[6] = qHTS assay to test for compound auto fluorescence at 535 nm (green) in HepG2 cells (AID 720675)
[7] = qHTS assay to test for compound auto fluorescence at 590 nm (red) in HEK293 cells (AID 720679)
Outline: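 Intensity at 540nm excitation and 590nm emission is reported as Rose Bengal sodium-equivalent autofluorescence. Measurements followed overnight exposure (37C, 5% CO2) of HEK293 cells, 2,000 per well, to 23 nL compound.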

[8] = qHTS assay to test for compound auto fluorescence at 535 nm (green) in HEK293 cells (AID 720680)
[9] = qHTS assay to test for compound auto fluorescence at 460 nm (blue) in HEK293 cell free culture (AID 720681)
Outline: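 Blue fluorescence (Ex 405/Em 460 nm, triamterene-equivalent) was read immediately after pin transfer of compound or DMSO into medium (DMEM, 10% FBS) without cells.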

[10] = qHTS assay to test for compound auto fluorescence at 535 nm (green) in HEK293 cell free culture (AID 720682)
Outline: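 Intrinsic compound fluorescence is measured in culture medium containing 10% FBS, with excitation at 485 nm and detection at 535 nm, referenced to fluorescein.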

[11] = qHTS assay to test for compound auto fluorescence at 590 nm (red) in HEK293 cell free culture (AID 720683)
Outline: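 Red-channel autofluorescence of compounds in culture medium (DMEM, 10% FBS), no cells, measured at 540/590 nm. Rose Bengal sodium is the reference fluorophore for equivalence.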

[12] = qHTS assay to test for compound auto fluorescence at 590 nm (red) in HepG2 cell free culture (AID 720684)
Outline: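 Cell-free; medium MEM + 10% FBS; compound or DMSO added by pintool; read Ex 540/Em 590 nm; Rose Bengal sodium as red reference fluorophore.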

[13] = qHTS assay to test for compound auto fluorescence at 460 nm (blue) in HepG2 cell free culture (AID 720685)
Outline: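 Cell-free plates of MEM plus 10% FBS received 23 nL compound or DMSO vehicle; blue-channel (405/460 nm) intensity scored against triamterene as reference fluorophore.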

[14] = qHTS assay to test for compound auto fluorescence at 535 nm (green) in HepG2 cell free culture (AID 720686)
[15] = qHTS assay to test for compound auto fluorescence at 460 nm (blue) in HepG2 cells (AID 720687)
Outline: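 Blue-channel autofluorescence (Ex/Em 405/460 nm, triamterene-equivalent) was measured after 1 hr compound exposure at 37 C, 5% CO2. Cells were HepG2, plated overnight at 37 C in MEM plus 10% FBS.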

[16] = biological target: Glucocorticoid receptor (Homo sapiens) (UniProt P04150); test: qHTS assay to identify small molecule agonists of the glucocorticoid receptor (GR) signaling pathway (AID 720691; active = well fitted activation curve with a large enough effect in the signal ratio in the repeat runs, not every such curve was filed as active; the % refers to the signal ratio)
Chain of Glucocorticoid receptor (Homo sapiens) (P04150 whole entry, looked up): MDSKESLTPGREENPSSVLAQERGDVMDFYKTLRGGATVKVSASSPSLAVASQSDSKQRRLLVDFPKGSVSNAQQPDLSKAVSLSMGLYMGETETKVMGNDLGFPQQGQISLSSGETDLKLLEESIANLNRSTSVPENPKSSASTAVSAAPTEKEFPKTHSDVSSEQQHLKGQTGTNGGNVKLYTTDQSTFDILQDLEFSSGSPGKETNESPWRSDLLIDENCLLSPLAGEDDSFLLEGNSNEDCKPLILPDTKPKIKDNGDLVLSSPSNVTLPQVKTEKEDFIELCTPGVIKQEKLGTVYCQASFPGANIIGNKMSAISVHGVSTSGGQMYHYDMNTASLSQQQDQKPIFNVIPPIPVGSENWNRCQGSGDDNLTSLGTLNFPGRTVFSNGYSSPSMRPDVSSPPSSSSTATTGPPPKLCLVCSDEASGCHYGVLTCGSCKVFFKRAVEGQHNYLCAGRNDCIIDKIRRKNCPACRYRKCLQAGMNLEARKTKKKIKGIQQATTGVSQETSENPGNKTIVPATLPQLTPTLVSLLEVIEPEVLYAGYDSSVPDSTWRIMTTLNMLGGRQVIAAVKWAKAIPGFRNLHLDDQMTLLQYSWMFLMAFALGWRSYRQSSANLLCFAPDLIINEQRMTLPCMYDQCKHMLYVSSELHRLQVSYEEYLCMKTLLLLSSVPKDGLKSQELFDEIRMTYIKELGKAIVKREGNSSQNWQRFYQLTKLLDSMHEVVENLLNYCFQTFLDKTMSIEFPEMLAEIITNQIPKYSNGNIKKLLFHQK
Outline: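 Agonist-mode qHTS in HeLa cells stably expressing a glucocorticoid-response-element beta-lactamase reporter. Fluorescence intensity read with FRET substrate (2 h, room temperature) after 18 h compound treatment at 37 C.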

[17] = qHTS assay to test for compound auto fluorescence at 590 nm (red) in HepG2 cells (AID 720674)
Outline: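 Red autofluorescence (Ex/Em 540/590 nm, Rose Bengal sodium equivalents) was measured in HepG2 cells, 2,000 per well in MEM plus 10% FBS, plated overnight at 37 C. Readings were taken 1 hr after adding 23 nL compound or DMSO, at 37 C and 5% CO2.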

[18] = biological target: Glucocorticoid receptor (Homo sapiens) (UniProt P04150); test: qHTS assay to identify small molecule antagonists of the glucocorticoid receptor (GR) signaling pathway (AID 720692; active = well fitted inhibition curve with a large enough effect in the signal ratio in the repeat runs, not every such curve was filed as active; the % refers to the signal ratio; note: potency is the fitted concentration of half-maximal effect)
Outline: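 Inhibition of dexamethasone-driven (5 nM final) beta-lactamase expression was measured in GRE-reporter HeLa cells over 18 h at 37C. Fluorescence was read after 2 h with the B/G FRET substrate at room temperature.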

[19] = qHTS assay to test for compound auto fluorescence at 460 nm (blue) in HEK293 cells (AID 720678)
Outline: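 HEK293, 2,000 cells/well, 10% dialyzed FBS; attach 4-5 hr 37C; pin compound or DMSO; o/n 37C/5% CO2; fluorescence 405/460 nm; triamterene-equivalent units.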

[20] = qHTS assay for small molecule agonists of the p53 signaling pathway (AID 651631; calls by dose curve; note: nearly all actives have a fitted effect of over 15% in size)
Outline: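 Fluorescence intensity from cleaved LiveBLAzer B/G substrate (2 h, room temperature) served as the signal. Beforehand, HCT-116 reporter cells bearing p53 response elements were treated 16 h at 37 °C with DMSO-dissolved compounds.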

SMILES	Potency [1]	Potency [2]	Potency [3]	Potency [4]	Potency [5]	outcome [6]	outcome [7]	outcome [8]	outcome [9]	outcome [10]	outcome [11]	outcome [12]	outcome [13]	outcome [14]	outcome [15]	Potency [16]	outcome [17]	Potency [18]	outcome [19]	Potency [20]
O=S(=O)(Oc1ccc(Cl)cc1)c1ccc(Cl)cc1	inactive	inactive	inactive	inactive	31 µM (active) and 12.2 µM (active)	inactive	inactive	inactive	inactive	inactive	inactive	inactive	inactive	inactive	inactive	inactive				
C1=Cc2cccc3cccc1c23	inactive	inactive	inactive	inactive		inactive	inactive		inactive	inactive	inactive	inactive	inactive	inactive	inactive	inactive	inactive	inactive		
CC(C)(c1cc(Cl)c(O)c(Cl)c1)c1cc(Cl)c(O)c(Cl)c1	inactive	61.1 µM (active)	inactive	inactive	2.43 µM (active) and 2.73 µM (active)	inactive		inactive	inactive	inactive	inactive	inactive	inactive	inactive	inactive	inactive	inactive	12.3 µM (active) and 6.92 µM (active)	inactive	
O=C(NC(=O)c1c(F)cccc1F)Nc1ccc(Cl)cc1	inactive	inactive	inactive	inactive	inactive	inactive	inactive	inactive	inactive	inactive	inactive	inactive	inactive	inactive			inactive		inactive	
c1ccc(-c2cccc(-c3ccccc3)c2)cc1		inactive				inactive			inactive	inactive	inactive	inactive	inactive	inactive	inactive				inactive	inactive
Oc1cc(Cl)c(Cl)cc1Cl	inactive	inactive	inactive		5.96 µM (active) [middle of 4 runs]	inactive		inactive	inactive	inactive	inactive	inactive	inactive	inactive	inactive		inactive			
C#CCOS(=O)OC1CCCCC1Oc1ccc(C(C)(C)C)cc1 (configuration not stated)	inactive	inactive	inactive	inactive and 3.86 µM (active)	15.4 µM (active) and 24.3 µM (active)	inactive			inactive	inactive	inactive	inactive	inactive	inactive	inactive	inactive	inactive	43.7 µM (active)	inactive	
N#CC(Br)Br	inactive	inactive	inactive	inactive	inactive	inactive	inactive	inactive	inactive	inactive	inactive	inactive	inactive	inactive	inactive	inactive	inactive	inactive	inactive	
C=C(C)[C@H]1Cc2c(ccc3c2O[C@@H]2COc4cc(OC)c(OC)cc4[C@@H]2C3=O)O1	inactive		139 nM (active) and 486 nM (active)	11.9 µM (active) and 31 µM (active) and 12.2 µM (active)	15 µM (active) and 31 µM (active) and 4.86 µM (active)	inactive		inactive	inactive	inactive	inactive	inactive	inactive	inactive	inactive	inactive	inactive		inactive	
CCC(C)c1ccc(O)cc1 (configuration not stated)	inactive	inactive	inactive	inactive	27.6 µM (active) and 24.3 µM (active)	inactive		inactive	inactive	inactive	inactive	inactive	inactive	inactive		inactive	inactive	inactive	inactive	
CCOCN(C(=O)CCl)c1c(C)cccc1CC	inactive	inactive	inactive	inactive		inactive	inactive	inactive	inactive	inactive	inactive	inactive	inactive	inactive	inactive	inactive	inactive			
CC(C)(C)c1ccccc1O	inactive	inactive	inactive			inactive		inactive	inactive	inactive	inactive	inactive	inactive	inactive	inactive	inactive	inactive	inactive	inactive	
